According to the supplement of paper PMC3414501:

tested on: S. cerevisiae AD1-9 (efflux-pump deficient), vegetative growth in YPD; assay: growth sensitivity score (doubling time z-score vs DMSO controls); higher = slower growth, strongly negative scores also mark growth inhibition (complete suppression), active = hit call of the paper; in the data active = 2 or more and inactive = the rest
How it was run: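 Rich medium in microtiter plates was seeded with Saccharomyces cerevisiae strains BY4741 and AD1-9 at an OD600 of 0.065, and compounds were added as a 1:100 dilution of DMSO stock. A Tecan GENios reader recorded optical density every 15 min for 24 hours, with eight solvent-only wells in each experiment. Average doubling time was the time to reach a set generation point divided by generation number. The growth sensitivity score was the compound mean minus the solvent-only mean, divided by the solvent-only standard deviation.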

| Structure (SMILES) | growth sensitivity score |
| --- | --- |
| CN(C)CCc1c[nH]c2ccc(C[C@H]3COC(=O)N3)cc12 [Zolmitriptan] (stock concentration (mM, diluted 1:100): 10) | -1.29 (inactive) |
| CCCCN1CCCC1CNC(=O)c1cc(C#N)c2ccccc2c1OC (stereo not drawn) [Nafadotride] (stock concentration (mM, diluted 1:100): 10) | -2.8 |
| CC(C)(C)NC(=O)[C@H]1CC[C@H]2[C@@H]3CC[C@H]4NC(=O)C=C[C@]4(C)[C@H]3CC[C@]12C [Finasteride] (stock concentration (mM, diluted 1:100): 10) | 20.2 (active) |
| OCc1cccnc1 [3-Pyridinemethanol] (stock concentration (mM, diluted 1:100): 10) | 0.78 (inactive) |
| Nc1nc(Cl)nc2c1ncn2[C@H]1C[C@H](O)[C@@H](CO)O1 [2-Chloro-2-Deoxyadenosine] (stock concentration (mM, diluted 1:100): 10) | -1.81 (inactive) |
| COc1ccc2cc([C@H](C)C(=O)O)ccc2c1 [Naproxen sodium] (stock concentration (mM, diluted 1:100): 10) | 1.41 (inactive) |
| C#C[C@]1(O)CC[C@H]2[C@@H]3CCC4=CC(=O)CC[C@@H]4[C@H]3CC[C@@]21CC [Levonorgestrel] (stock concentration (mM, diluted 1:100): 10) | -0.41 (inactive) |
| OCc1cc(C(O)CNCCCCCCOCCCCc2ccccc2)ccc1O (stereo not drawn) [Salmeterol] (stock concentration (mM, diluted 1:100): 10) | 41.2 (active) |
